# Data reported in ChEMBL document CHEMBL4513216, “Probing the Open Global Health Chemical Diversity Library for Multistage-Active Starting Points for Next-Generation Antimalarials” (ACS Infect Dis, 2020).
# The whole screen tested about 65,000 compounds, of which about 2,100 (3.2%) showed an effect of 50% or more. The median lay at about -52%. Shown is part of a subset that was picked to be rich in strong results.
# System: Plasmodium falciparum
# Assay: Screen against P. falciparum Asexual Blood Stage (ABS), at 5uM
# Format: functional, Dd2
# Conditions: tested at 5 uM
row,SMILES,INHIBITION
1,Cc1nn(C)c(N2CCOCC2)c1CNCc1ccnc(N(C)C)c1,-24.8%
2,COCCNC(=O)c1cc(C(C)C)nc(N2CCCCC2)n1,-39.9%
3,Cc1ccccc1CN1CCC(c2nn(CCN)c3nccnc23)C1 (centres undefined),60.9%
4,CC(C)Nc1nc(N2CCCC2)nc2c1CN(C)CC2,48.5%
5,CCN1CCN(C(=O)CCc2c(C)noc2Cl)CC1,1.06%
6,COCC(=O)N[C@@H]1CN(Cc2ccc3c(c2)OCCO3)C[C@H]1O,-66.5%
7,Cn1nc(C2CCCN(Cc3ccc(F)c(F)c3)C2)c2nccnc21 (centres undefined),23.4%
8,CN1N=C(C(=O)N(Cc2ccco2)C2CC2)CCC1=O,-127%
9,Cc1nccn1CCCn1cncc1-c1ccc2c(c1)CCCN2C,-15.5%
10,CC(=O)NCCCNCc1ccc(Cl)c2cccnc12,-36.6%
11,CCOC(=O)N1CCN(c2nc(NCCCO)c3ccccc3n2)CC1,-50.8%
12,Cc1ccccc1CN1CCCC1c1cncc(Nc2nncs2)n1 (centres undefined),-20.5%
13,Cc1occc1C(=O)N1CCC2(CCC2NC(=O)c2ccn(C)c2)CC1 (centres undefined),-23.1%
14,CCN(c1ccc(C(=O)NCc2ccnc(C)n2)cc1)C(C)C,22.7%
15,COc1ccc(C[C@H]2CN(Cc3ccoc3)CC[C@@H]2OC)cc1,64.8%
16,Cc1c(C)n(Cc2ccccn2)c2nc3c(c(N)c12)CCCC3,46.7%
17,CCCOc1ncccc1CNc1nnc(C)c(C)c1C#N,-121%
18,O=C(Nc1cccnc1-n1cccn1)N1CCCC(N2CCCC2)C1 (centres undefined),26.8%
19,CCCn1cc(CN2CCOCC2c2[nH]ncc2C)cn1 (centres undefined),-155%
20,CC(C)c1ncc2c(n1)CN(Cc1nnc(Cc3ccccc3)o1)CC2,-45.2%
21,COc1ccc(S(=O)(=O)N2C[C@H](OC)[C@]3(CCCO3)C2)cc1,-98.4%
22,O=C1CCC2(CCC(NCc3ccsc3)CC2)N1Cc1ccccc1 (centres undefined),65.3%

row,SMILES,INHIBITION
1,c1cnc(N2CCCC3(CCN(CC4CCOC4)CC3)C2)nc1 (centres undefined),56.4%
2,CCC(CC)C(=O)NCCC(=O)N1CCN(c2ccccn2)CC1,-123%
3,O=C(O)CCC(=O)N1CCN(CC2CC2)c2ncccc2C1,-23.3%
4,Cc1noc(CNC(=O)CN(C)c2nc3c(C)ccc(C)c3s2)n1,-71.5%
5,Cc1nc(Cc2ccccc2)nc2sc(C(=O)O)c(C)c12,-62.8%
6,COc1cccc(C(=O)C2CCCN(c3cc(C#N)ccn3)C2)c1 (centres undefined),-25.2%
7,Cc1nc(C2CCCNC2)cc(N(C)CCc2cn[nH]c2)n1 (centres undefined),-151%
8,CN(C)C1CC2(CCN(C(=O)C3(C#N)CC3)CC2)c2ccccc21 (centres undefined),-28.5%
9,Clc1ccc(C2(NCc3noc(C4CC4)n3)CCC2)cc1,16.7%
10,Cn1cc(CNC(=O)C2CCCN(Cc3cccc(F)c3)C2)cn1 (centres undefined),-59.1%
11,CN(C)CCn1ccnc1C1CCN(c2cc(N)nc(N)n2)CC1,-90.3%
12,Cc1ccc(C(CNCc2nccn2C)N2CCOCC2)s1 (centres undefined),-28.6%
13,OC(CNCCn1cccn1)c1ccc(Br)cc1 (centres undefined),-6.84%
14,Cc1ccc2c(c1)C(NCc1ccccn1)CC2 (centres undefined),37.5%
15,CC(C)N1[C@H](Cn2cccn2)C[C@@H]2CN(Cc3ccoc3)CC[C@@H]21,40.6%
16,Cc1c(Cl)c(CN2CCCC2Cn2cncn2)nc2ccccc12 (centres undefined),16.2%
17,OC(CNC1CCOCC1)c1cccc(OCc2ccccc2)c1 (centres undefined),53.2%
18,CSc1nccc(N2CCC3(CCCN(CCc4ccccc4)C3)C2)n1 (centres undefined),50.1%
19,N#Cc1cccc(NC(=O)C2CCCN2c2nccs2)c1 (centres undefined),58.1%
20,Cc1nnc2n1CCN(Cc1ncc(-c3ccc(F)cc3)o1)C2,8.55%
21,Nc1cc2c(nn1)CCN(C(=O)CCC1CCCCC1)C2,-69.7%
22,O=S(=O)(c1cccs1)N1CC[C@H]2[C@H]1CCN2CC1CC1,57.7%

row,SMILES,INHIBITION
1,CN(C)[C@@H]1CCN(S(=O)(=O)C2CC2)[C@H]1Cc1ccccc1,64.9%
2,Cc1noc(C)c1C(=O)N1Cc2ncn(C)c2C(COCC2CC2)C1 (centres undefined),-98.5%
3,CC(=O)N(Cc1ncc(C)o1)C1CCN(Cc2nccn2C)C1 (centres undefined),-133%
4,CN(C)CC(=O)N1CC2(CCN(C(=O)Nc3ccccc3)C2)C1,50%
5,CN1CCc2c1nc1c(c2N)CCC1,-64.6%
6,Cc1cc(C)n(C2CN(CC(O)c3ccc4c(c3)OCO4)C2)n1 (centres undefined),43.5%
7,COc1c(CNC2CCCOc3ccccc32)c(C)nn1C (centres undefined),-42.2%
8,O=c1n(CCNc2cccc3ccccc23)nc2ccccn12,-149%
9,CC(C)C1=NOC2(CCN(Cc3c[nH]c4ccccc34)CC2)C1,2.84%
10,COCC(=O)N1CCc2ccccc2C12CCNCC2,-52%
11,CC(=O)N1CCCC(c2cccc(-n3ccnc3)n2)C1 (centres undefined),-75.7%
12,COc1ccc(C(C)Nc2cnn(C)c(=O)c2Cl)cc1OC (centres undefined),-40.4%
13,Cc1nnc2n1CCN(CCS(=O)(=O)c1ccc(Cl)cc1)C2,-194%
14,Cc1nc(C2CCCNC2)cc(N(C)CCc2ccccc2)n1 (centres undefined),53.5%
15,COc1ccc(CNCc2ccnc(N3CCCCC3)c2)cc1OC,-9.72%
16,O[C@H]1CCN(CC2CC2)[C@H]1Cc1ccncc1,-6.99%
17,Cc1cccc(C2CCCN2Cc2nc(N)nc(N(C)C)n2)c1C (centres undefined),-12.4%
18,COc1ccc(F)cc1S(=O)(=O)NCC(c1cccn1C)N(C)C (centres undefined),-7.7%
19,CCCn1ncc(-c2ccnc(N[C@@H]3C[C@H]4CC[C@@H]3C4)n2)c1C,-34.5%
20,CC1CCN(CCCNS(=O)(=O)c2cc(F)cc(F)c2)CC1,63.3%
21,c1cnc(N2CC[C@@H]3O[C@@H](COCc4cccnc4)CC[C@@H]32)nc1,-60.3%
22,C[C@@H](N)C(=O)N1CC2(CCNCC2)c2cc(Cl)ccc21,48.2%

row,SMILES,INHIBITION
1,CS(=O)(=O)CCNC(=O)Nc1sc2ccccc2c1Cl,-95%
2,CNc1nc(N2CCN(CC=C(C)C)C(CCO)C2)nc2c1CCC2 (centres undefined),-7.97%
3,CC(=O)N1CCCC(c2ccccn2)C1 (centres undefined),-11.9%
4,Cc1cc(CNC(=O)c2cnoc2C)c(C)o1,-78%
5,COc1ccccc1CN1CCCCC1c1n[nH]cc1-c1cc(C)no1 (centres undefined),66.4%
6,COc1cccc(CN2CCCCCC2c2cccs2)c1OC (centres undefined),-70.3%
7,Cc1ccc(C(=O)N2C[C@H]3CCC[C@@]3(COCC3CCOCC3)C2)o1,-35.2%
8,COc1ccc(NC(=O)c2cccc(CN3CCCC3C)c2)cc1OC (centres undefined),51.1%
9,COCCN1CCC2(CC1)COc1ccccc1S(=O)(=O)N(C)C2,-7.6%
10,O=C(c1cccnc1SC/C=C/c1ccccc1)N1CCOCC(O)C1 (centres undefined),55.5%
11,Cc1nc(C)c(C)c(N2CCC(NCCOc3ccccc3)CC2)n1,63.1%
12,COc1nc2ccn(CCc3cnccn3)c(=O)c2cc1C#N,-11.9%
13,NCC(=O)N1CCCC(c2cncc(Nc3ncccn3)n2)C1 (centres undefined),-81.1%
14,CN(Cc1ccco1)[C@@H]1CN(Cc2cccs2)C[C@@H]2CCCO[C@@H]21,65.3%
15,c1cnc(N2CCOC3(CCN(CC4CCOC4)CC3)C2)nc1 (centres undefined),-13%
16,Cc1csc(N2CCN(C(=O)C3(C#N)CCCC3)CC2)n1,-111%
17,Cc1cccc(-c2noc(CN3CCn4c(nnc4C4CC4)C3)n2)c1,-35.8%
18,Cc1noc(C)c1C(=O)N1CCCC(c2c(C)c(=O)nc3n2CCC3)C1 (centres undefined),-105%
19,Cc1ccc(-c2nc(CN3CCc4c(ncn4C)C3)cs2)o1,-159%
20,Cc1ccc(CN2CC[C@@H](O)[C@@H]2Cc2cnn(C)c2)o1,-75.8%
21,CCS(=O)(=O)N1CCCC2(COCCN(c3ccccn3)C2)C1 (centres undefined),-1.4%
22,O=C(Cc1ccncc1)N1CCC2(CC1)CC(c1ccccc1)CO2 (centres undefined),-26.8%

row,SMILES,INHIBITION
1,O=C1CCC2(CCCN(C(=O)c3cnccn3)CC2)N1 (centres undefined),51.9%
2,CCOC1(C)C(=O)c2ccccc2N1Nc1ccccc1C(=O)CC (centres undefined),-50.6%
3,Cn1cc(N2C[C@@H]3CN(CC4CCOCC4)C[C@@H]3C2=O)cn1,-67.1%
4,CCCC(=O)N1CCCN(C(=O)c2oc(C)nc2C)CC1,-111%
5,Cc1cc(C)nc(N(C)CCN(C)C2CCCC2)n1,28%
6,Cc1cccc(-c2nccnc2C2CCCN(C)C2)c1 (centres undefined),-10.8%
7,COc1cc(N2CCC3(CC2)CN(CCO)c2ccccc23)ncn1,47.1%
8,Cc1cnc(CN2CCN(c3nc(C)cs3)C(C)C2)cn1 (centres undefined),-48.9%
9,COc1c(CNCc2ccccc2Cn2cccn2)c(C)nn1C,57.4%
10,O=C(CSCCN1CCOCC1)N1CCc2ccccc2C1,-92.5%
11,CCn1ccnc1CN1CCN(C(C)C(=O)N2CCCC2)CC1 (centres undefined),-81.3%
12,COc1ccccc1C(NCc1ccc(SC)cc1)c1nccn1C (centres undefined),69.7%
13,O=C(CC1CC1)N1CCC2(CCCN(CCOc3ccccc3)C2)C1 (centres undefined),57.8%
14,Cc1cc(C(=O)Nc2ccc3oc(=O)n(CCN(C)C)c3c2)c(C)o1,8.61%
15,CCN(CC1CN(Cc2ccn(C(C)C)n2)CCO1)c1cccnn1 (centres undefined),-94%
16,CCn1ccnc1CN1CCN(C(C)C(=O)NC2CCCC2)CC1 (centres undefined),51%
17,COc1ncc(CN2C[C@@H]3CC[C@@](O)(c4ccc(C)cn4)[C@@H]3C2)cn1,-72.4%
18,COc1c(F)cc(-c2cn(CCn3c(C)cc(C)nc3=O)nn2)cc1Cl,59.7%
19,O=C1CCC2(CCC(NCc3cccnc3)CC2)N1Cc1ccccc1 (centres undefined),-16.6%
20,CN(Cc1csc(-c2cnn(C)c2)n1)CC1CCN(CCO)CC1,-6.54%
21,CN1CCCCCC1C(=O)N1CCN(c2ccccc2C#N)CC1 (centres undefined),60.4%
